HT1080 IDH1KD tx – toxicity to HT-1080 IDH1 knockdown cells (counter line). HT-1080 IDH1 knockdown viability, ATP luminescence, 48 h. Potency, µM (series often up to 46.1 µM), without a hit: top-dose activity, negative = toxicity, most hits filed as cytotoxic. 2% of 360,000 active. AID 686971;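 note: potency is the fitted concentration of half-maximal effect; 0% = DMSO wells and -100% = cell-free medium wells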
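% activity derives from luminescence (CellTiter-Glo), normalised to DMSO and no-cell wells. HT-1080-IDH1KD cells, 750/well, had 48 h compound exposure at 37 °C.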
DT40 TDP1 no CPT – qHTS for Inhibitors of human tyrosyl-DNA phosphodiesterase 1 (TDP1): qHTS in cells in absence of CPT; Potency, µM (doses to about 46.2 µM), for the others: at the top dose activity change, negative = growth inhibition, actives largely listed as inhibitors; DT40 Tdp1-/- hTDP1 cells, no CPT, ATP luminescence, 48 h; AID 686978, 2013; 15% of 420,000 active; note: potency is the fitted concentration of half-maximal effect; nearly all actives have a fitted effect of over 55% in size
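Compound effects on proliferation are scored in DT40 Tdp1-/-;hTDP1 cells in the absence of CPT. ATP levels (CellTiter-Glo luminescence) are recorded after a ≥48 hr, 37 °C incubation.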
HT1080-NT tox – kills 2HG-producing HT-1080-NT fibrosarcoma cells | 1.6% of 360,000 active | Potency, µM (doses to about 46.1 µM), for inactives: top-dose activity, negative = less viability, hits mostly cytotoxic | HT-1080-NT fibrosarcoma viability, CellTiter-Glo ATP luminescence, 48 h | AID 686970;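 note: NT is the 2HG producing partner of a matched IDH1 knockdown line; potency is the fitted concentration of half-maximal effect; 0% = DMSO-treated cells and -100% = media-only wells without cells; nearly all actives have a fitted effect of over 55% in size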
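Read-out is CellTiter-Glo luminescence after 10 minutes at room temperature, following 48 hours' compound treatment of HT-1080-NT cells (750 cells/well, RPMI, 5% FBS, 37 degrees C).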
IL1B secr inh – inhibitors of inflammasome signaling (IL-1 beta secretion). THP-1 LPS/ATP IL-1B secretion, AlphaLISA, 16 h; hits give low values. activity change, % at 57.5 µM. 4.7% of 360,000 active. AID 743279; in the data active = activity change below about -50%; inconclusive = mostly about -30% to -49%
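Secreted IL-1B measured by AlphaLISA bead assay after 16 h compound exposure of THP-1 cells; compounds (final up to 57.5 uM) added 1 h before LPS (250 ng/mL) and ATP (1.25 mM) stimulation; lower signal means less secretion.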
DT40 TDP1 CPT – DT40-hTDP1 cell growth loss with CPT; chicken DT40 Tdp1-/-;hTDP1 cells + 20 nM CPT, ATP luminescence, 48 h; Potency, µM (titrated, usually from 46.2 µM), for the others: at the highest dose activity change, negative = growth inhibition, most hits filed as inhibitors; 12% of 420,000 active; AID 686979; note: potency is the fitted concentration of half-maximal effect; nearly all actives have a fitted effect of over 55% in size
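Chicken DT40 Tdp1-/- cells stably complemented with human TDP1 were seeded at 400 cells/well in medium containing 20 nM camptothecin, exposed to pin-transferred compounds, and grown at 37 °C for at least 48 hr. Viability was read as ATP luminescence.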
uPA generation – cell surface uPA generation inhibition | cell surface uPA generation assay, qHTS | Potency, µM (titrated, usually from 38.3 µM), without a hit: at the highest dose activity change, negative = inhibition, most hits filed as inhibitors | 0.31% of 330,000 active | AID 540303; active = well fitted inhibition curve with a large enough effect; inconclusive = small, poorly fitted or top-dose-only effect; inactive = no such curve, though single readings can be large or run the other way; tested in mouse RAW 264.7 cells; note: potency is the fitted concentration of half-maximal effect; nearly all actives have a fitted effect of over 55% in size
Starred values were filed as active, the others as inactive; ? = inconclusive; . = no result shown; ! = a repeat was not active; [ ] = remark or other dose. Only some compounds are listed: those with a hit (about 19% of all), similar ones and a draw of the others. Unless noted, calls come from the whole dose curve; as a rule, active = well fitted curve in the direction sought with a large enough effect; inconclusive = small, poorly fitted or top-dose-only effect, or another doubt; inactive = no such curve, though single readings can be large; an effect the other way counts as inactive or inconclusive. Unless noted, % is set by controls: 0 for no effect and ±100 for the full control effect.

SMILES | HT1080 IDH1KD tx | DT40 TDP1 no CPT | HT1080-NT tox | IL1B secr inh | DT40 TDP1 CPT | uPA generation
CCc1nc(SCC(=O)N2c3ccccc3Sc3ccccc32)c2ccccc2n1 | 9% | 15µM* | 2% | ? | ? | -2%
NCCC1CN(C(=O)OCc2ccccc2)c2ccccc21 (configuration not stated) | ? | 5.2µM* | -18% | -10 | 5.8µM* | -2%
COC(=O)C(C)N(C(=O)c1cccc(Cl)c1)c1c(C)cccc1C (configuration not stated) | 9% | ? | 0% | -7 | ? | .
Cc1ccc(NC(=O)Cc2ccc(Cl)c(Cl)c2)cc1S(=O)(=O)N(C)C | -22% | 23µM* | 1% | -24 | ? | -7%
CC(C)(C)OC(=O)N1CCC(c2c(C(=O)NCCN3CCC(Cc4ccccc4)CC3)cnn2-c2ccc(F)cc2)CC1 | . | 5.2µM* | . | . | 5.2µM* | .
CCCCCCCCCCCCCCCCC(C(=O)O)C(O)(CC(=O)O)C(=O)O (configuration not stated) | . | -9% | . | . | 17% | .
CC(C)CC(N)c1csc(Nc2ccccn2)n1 (configuration not stated) | ? | ? | ? | -50* | 15µM* | .
COc1ccccc1NC(=O)Cn1nnc(-c2ccccc2NS(=O)(=O)c2ccccc2)n1 | -16% | 18µM* | -6% | 4 | 13µM* | 6%
Cc1ccc(N2CCn3c2nc2c3c(=O)n(CCCc3ccccc3)c(=O)n2C)cc1C | . | -29% | . | . | -25% | .
O=C(c1cccc(S(=O)(=O)N2CCCCC2)c1)N(CCc1ccccc1)Cc1ccccc1 | -2% | ? | -3% | 2 | 18µM* | -4%
O=C(c1ccc(Cn2c(=O)[nH]c3ccccc3c2=O)cc1)N1CCN(c2ccccc2)CC1 | 1% | 15µM* | -1% | -10 | 18µM* | -7%
CC(=O)c1cccc(NC(=O)c2ccc(N(C)S(C)(=O)=O)cc2)c1 | -4% | -26% | -1% | 23 | -13% | -7%
Cc1cc(SC#N)cc(C)c1NC(=O)CCl | 23µM* | 2.6µM* | 18µM* | -64* | 3.3µM* | -12%
O=C(c1cc(-c2ccc(O)cc2)on1)N1CCN(c2ccccc2)CC1 | -5% | ? | -20% | -54* | 18µM*! | 1%
CCN(CC)c1ccc(/C=C2\C=Cc3ccccc32)cc1 | . | 18µM* | . | . | ? | .
CCOc1cc(-c2ccc3c(c2)OCO3)cc(=[O+]CC)c2c(C)oc(C)c12 | . | 14µM* | . | . | ? | .
Cc1ccc(NC(=S)NNc2ncc(C(F)(F)F)cc2Cl)c(C)c1 | ? | ? | ? | 0 | ? | 0%
Cc1noc(C)c1C(=O)N1CCN(c2ccc(OCc3ccccc3)cc2)CC1 | 4% | 16µM* | -10% | -11 | 15µM* | 2%
COc1ccc(NC(=O)c2c(C)oc3ccc(O)c(CN4CCC(C)CC4)c23)cc1Cl | . | ? | . | . | 9.2µM* | .
CSc1ncccc1C(=O)Nc1cccc(S(=O)(=O)N(C)c2ccccc2)c1 | -3% | ? | -4% | -3 | 18µM* | -9%
CNC(C)C#Cc1c(-c2cc(OC)c(OC)c(OC)c2)noc1C (configuration not stated) | -2% | 16µM* | -16% | 34 | ? | ?
CN(C)c1cccc(NC(=O)c2cccc3c(-c4ccc(F)c(F)c4)coc23)c1 | 8% | 21µM* | 29% | -13 | ? | .
COc1ccccc1CCc1nc2ccccc2n1C1CCN(C(=O)c2cn3ccsc3n2)CC1 | . | -8% | . | . | 9%[9.04 µM] | .
CC1(C)Cc2c(c(N3CCOCC3)nc3sc(C(=O)Nc4cccc(Cl)c4)c(N)c23)CO1 | 14% | ? | 1% | -10 | 18µM* | 12%
Cc1cccc(-n2ncc(C(=O)Nc3ccc4c(c3)OCO4)c2C2CCN(C(=O)OC(C)(C)C)CC2)c1 | . | ? | . | . | 18µM* | .
SMILES | HT1080 IDH1KD tx | DT40 TDP1 no CPT | HT1080-NT tox | IL1B secr inh | DT40 TDP1 CPT | uPA generation
Cc1ccc(C(=O)NCC(=O)OCc2cc(=O)n3c(C)csc3n2)cc1 | . | 0% | . | . | -4% | .
O=c1cc(CN2CCN(c3ccccc3)CC2)c2ccccc2o1 | 6% | -1% | 8% | -6 | -1% | .
Cc1cc2nc(-c3cc(NC(=O)c4cc5ccccc5o4)ccc3Cl)oc2cc1C | . | 16µM* | . | . | ? | .
O=C(CNc1ccc(Br)cc1)Nc1cccc(S(=O)(=O)N2CCCC2)c1 | -3% | ? | -6% | 0 | ? | 3%
CCn1c(=O)n(CC)c2cc(NC(=O)C(C)c3ccccc3)c(Br)cc21 (configuration not stated) | -4% | ? | -8% | 13 | ? | 13%
COc1ccccc1C(NC(=O)C1CCN(CCOc2ccc3ccccc3c2)CC1)c1ccccn1 (configuration not stated) | 18µM* | 15µM* | 18µM* | ? | 15µM* | .
O=C(NCc1ccccn1)[C@@H]1CCCN1C(=O)[C@@H]1CCCN1C(=O)c1ccc(Cl)cc1 | 11% | -23% | 21% | 4 | 2% | .
COc1ccc(CCN2C(=O)c3[nH]nc(-c4ccccc4O)c3C2c2cccc(OC)c2)cc1 (configuration not stated) | . | 18µM* | . | . | ? | .
Cc1ccc2nc(-c3ccccn3)c(N)n2c1 | ? | ? | -27% | -4 | ? | .
Cc1ccc(S(=O)(=O)N2CCN(c3nc(-c4cccs4)nc4c3ncn4COC(=O)C(C)(C)C)CC2)cc1 | 0% | 0% | 5% | . | -4% | .
Cc1cc(C)c(NS(=O)(=O)c2ccc3c(c2)NC(=O)CCS3)c(C)c1 | -6% | 15µM* | -1% | 0 | ? | 11%
CCOC(=O)c1ccc(Nc2sc(C(=O)c3cccc([N+](=O)[O-])c3)c(N)c2C#N)cc1 | ? | 0.73µM* | -18% | 1 | 1µM* | 4%
COc1ccnc(CS(=O)c2nc3cc(OC(F)F)ccc3[nH]2)c1OC (configuration not stated) | . | -26% | . | . | ? | .
O=C1NC[C@H](Cc2ccccc2)N(C[C@@H]2CCCN2C[C@H](Cc2ccc(O)cc2)N2C[C@H](Cc3ccccc3)N(CC3CCCCCC3)C(=O)C2=O)C1=O | ? | ? | ? | -83* | ? | .

Screening results deposited in PubChem by National Center for Advancing Translational Sciences (NCATS).
